Experimental data published in ChEMBL document CHEMBL4513148, “CO-ADD screening of Stellenbosch University (South Africa) compounds”.
Measured potencies and affinities stand elsewhere.

Experiments:
Klebsiella pneumoniae = conditions: Concentration 32 ug.mL-1; ASSAY_TEST Inhibition of Bacterial Growth; detection method Absorption (OD600); MEDIA CAMHB; plate type 384well; NBS; CORNING #3640; time 18 hr
Candida albicans = conditions: 32 ug/mL
Cryptococcus neoformans = conditions: Concentration 32 ug.mL-1; ASSAY_TEST Inhibition of Fungal Growth; detection method Resazurin; Absorption (OD600-OD570); plate type 384well; NBS; CORNING #3640

| SMILES | Inhibition (Klebsiella pneumoniae) [%] | Inhibition (Candida albicans) [%] | Inhibition (Cryptococcus neoformans) [%] |
| --- | --- | --- | --- |
| CCCCCCCNC(=O)CCNC(=O)C(O)C(C)(C)C (stereo unspecified) | 17.81 | 1 | 0.36 |
| CC(C)(CO)C(O)C(=O)NCCCOP(=O)(O)OCC1OC(n2ccc(N)nc2=O)C(O)C1O (stereo unspecified) | 14.41 | 3.26 | -6.1 |
| CC(C)(CO)[C@@H](O)C(=O)NCCC(=O)NNCc1ccccc1 | 28.52 | 4.15 | -4.98 |
| CC(C)(CO)[C@H](O)C(=O)NCCC(=O)OCc1cn(C[C@H]2O[C@@H](n3ccc(N)nc3=O)[C@H](O)[C@@H]2O)nn1 | 19.86 | 3.13 | -1.73 |
| CC(C)(CO)[C@H](O)C(=O)NCCc1cn(C[C@H]2O[C@@H](n3ccc(N)nc3=O)[C@H](O)[C@@H]2O)nn1 | 11.31 | 0.57 | -3.52 |
| CC(CC(=O)NCCc1ccccc1)NC(=O)[C@H](O)C(C)(C)CO (stereo partly specified) | 21.7 | 3.05 | 2.32 |
| CC(C)(COP(=O)(O)O)[C@@H](O)C(=O)NCCC(=O)NCCc1ccccc1 | 20.53 | 1.57 | 21.44 |
